Assay outcomes as filed in PubChem BioAssay.
Giardia killer = Giardia lamblia killing | activity change, % at 7.66 µM, hits read low | Giardia lamblia trophozoite viability | AID 540267 | hit rate 0.15% among 340,000; in the data active = activity change below about -80%; inconclusive = between about -30% and that limit;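 note: parasites exposed to compound for two days anaerobically before the ATP read; % is set by controls: 0 for no effect and ±100 for the full control effect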
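Luminescent ATP signal served as the viability read-out, measured 15-30 min after adding ATP detection reagent to trophozoites that had been incubated with compounds for 48 hrs at 37 deg C anaerobically at 100 cells/well.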
TGFb SMAD3 inh = TGF-b pathway inhibition; HepG2 CAGA-GFP TGF-b/SMAD3 reporter, GFP fluorescence, 18 h; TGF-beta stimulated, 500 pg/mL final; Potency, µM (highest dose often 46.1 µM), for inactives: at the top dose activity, negative = inhibition, most hits filed as inhibitors; hit rate 1.2% among 410,000; note: potency is the fitted concentration of half-maximal effect; % is set by controls: 0 for no effect and ±100 for the full control effect; nearly all actives have a fitted effect of over 65% in size
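First, reporter cells (HEPG2 CAGA-GFP) rested 2 h at 37 degrees C. Next, compounds were pinned in and TGF-beta added to 500 pg/mL final. After 18 h, GFP was imaged per cell and summed per well.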
HT1080NT lethal = kills 2HG-producing HT-1080-NT fibrosarcoma cells | HT-1080-NT fibrosarcoma viability, CellTiter-Glo ATP luminescence, 48 h | Potency, µM (highest dose often 46.1 µM), for the others: at the highest dose activity, negative = less viability, actives largely listed as cytotoxic | hit rate 1.6% among 360,000 | AID 686970;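 note: NT is the 2HG producing partner of a matched IDH1 knockdown line; potency is the fitted concentration of half-maximal effect; 0% = DMSO-treated cells and -100% = media-only wells without cells; nearly all actives have a fitted effect of over 55% in size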
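Compounds were tested in concentration-response format on HT-1080-NT cells for 48 hours at 37 degrees C. Cell viability came from CellTiter-Glo luminescence; curves were classified by r2, response magnitude and activity.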
HT1080 IDH1KD tx = HT-1080 IDH1 knockdown cell toxicity (counter line); Potency, µM (doses to about 46.1 µM), for inactives: top-dose activity, negative = toxicity, actives largely listed as cytotoxic; hit rate 2% among 360,000; HT-1080 IDH1 knockdown viability, ATP luminescence, 48 h; AID 686971;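 note: potency is the fitted concentration of half-maximal effect; 0% = DMSO wells and -100% = cell-free medium wells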
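% activity derives from luminescence (CellTiter-Glo), normalised to DMSO and no-cell wells. HT-1080-IDH1KD cells, 750/well, had 48 h compound exposure at 37 °C.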
HepG2 tox = kills HepG2 cells in TGF-b inhibitor counter-screen; HepG2 CAGA-GFP viability, ATP luminescence, 18 h; Potency, µM (top dose mostly 46.1 µM), without a hit: at the top dose activity change, negative = cytotoxicity, most hits filed as cytotoxic; hit rate 0.76% among 410,000; AID 588856; note: potency is the fitted concentration of half-maximal effect
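CellTiter-Glo luminescence gave cytotoxicity after 18 hours at 37 degrees C. The cells were HepG2 CAGA-GFP in 1% FBS DMEM, stimulated with 500 pg/mL TGF-beta after compound addition. %Activity was normalised to no-cell wells (complete cell-killing) and DMSO (no toxicity), and curves were fitted and classified.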
IL-1B inflam inh = inhibitors of inflammasome signaling (IL-1 beta secretion); THP-1 LPS/ATP IL-1B secretion, AlphaLISA, 16 h; hits give low values; activity change, % at 57.5 µM; hit rate 4.7% among 360,000; AID 743279; in the data active = activity change below about -50%; inconclusive = mostly about -30% to -49%; note: % is set by controls: 0 for no effect and ±100 for the full control effect
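THP-1 cells pretreated 1 hr with compounds (up to 57.5 uM final), then stimulated with LPS (250 ng/mL final) plus ATP (1.25 mM final); secreted IL-1B measured by AlphaLISA after 16 hr, decreased signal indicating inhibition.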
The depositor's hits bear a star; u = inconclusive; x = no result given; [ ] = another dose, or the depositor's remark. A selection: hits, their analogues and other compounds. The true share with any hit is near 6.5%. Unless noted, calls come from the whole dose curve; as a rule, active = well fitted curve in the direction sought with a large enough effect; inconclusive = small, poorly fitted or top-dose-only effect, or another doubt; inactive = no such curve, though single readings can be large; an effect the other way counts as inactive or inconclusive.

SMILES | Giardia killer | TGFb SMAD3 inh | HT1080NT lethal | HT1080 IDH1KD tx | HepG2 tox | IL-1B inflam inh
COc1ccc(-c2cnc3c(NC(C)=O)cc(-c4ccc(S(C)(=O)=O)cc4)cn23)cc1OC | x | 0.4% | -21.3% | 2.2% | -18.1% | -25.7
CCc1cccc(NC(=O)CNS(=O)(=O)c2ccc3nc(C)sc3c2)c1 | x | x | x | x | -23.4% | x
COc1cc(C)cc(C(=O)C=Cc2ccccc2)c1O | -0.5 | u | 23.1µM* | u | -55.0% | -59.0*
COCCn1c(=S)[nH]c2cc(C(=O)NC3CCCCCC3)ccc2c1=O | x | -24.2% | 8.1% | 8.3% | -3.4% | 23.4
COc1ccc(-n2cc(CNC(C)c3ccncn3)c(-c3cccc(F)c3)n2)cc1 (stereo unspecified) | -3.2 | -15.3% | -12.0% | -13.6% | 1.5% | -23.1
COc1ccc(C=O)cc1COc1ccc([N+](=O)[O-])c(C)c1 | 5.5 | 0.0% | u | u | -8.8% | 14.6
COCCNC(=O)C(c1ccc(O)cc1)N(C(=O)CCC(=O)Nc1nccs1)c1cccc(C)c1 (stereo unspecified) | 1.3 | 7.5% | 10.5% | 1.4% | 7.4% | 5.2
CC(=O)Nc1ccc(-c2csc(-c3cccnc3)n2)cc1 | 2.5 | 0.5% | -22.4% | -26.9% | -38.1% | -55.0*
CCn1c(=O)n(CC)c2cc(N3CCCC3)c(NC(=O)c3cc(Cl)ccc3OC)cc21 | -18.7 | 2.6% | 15.3% | 1.1% | -2.4% | -63.6*
O=C(CCS(=O)(=O)Cc1ccccc1)Nc1nc2c(s1)CCCC2 | -9.4 | u | u | 8.91µM* | 12.5% | 58.0
CC(=O)Nc1cc(-c2cccc(C(=O)NCCN(C)C)c2)cn2c(-c3cccc(C(F)(F)F)c3)cnc12 | x | u | 18.4µM* | 20.6µM* | 12.6µM* | 0.0
Cc1nc(N)nc(N)c1CCCc1ccc(Cl)c(Cl)c1 | 6.8 | u | 8.2µM* | 1.16µM* | -194.1% | -103.5*
Cc1onc(-c2ccccc2)c1C(=O)N/N=C/c1cc(Br)c(Br)o1 | -0.6 | u | -12.1% | u | -21.2% | -93.1*
Cc1ccc(S(=O)(=O)NCCC(=O)NCC(c2cccs2)N(C)C)cc1C (stereo unspecified) | 7.1 | 11.4% | -2.4% | -6.3% | 5.8% | 28.0
O=C(COc1cccc2ccccc12)N/N=C/c1ccccc1OCc1ccc(C(=O)O)cc1 | -13.3 | -4.0% | 0.2% | -8.1% | -4.6% | u
Cc1noc(C)c1S(=O)(=O)N(C)C[C@H]1Oc2c(NC(=O)NC3CCCCC3)cccc2C(=O)N([C@H](C)CO)C[C@@H]1C | -5.7 | u | 3.3% | 5.8% | -4.4% | -6.7
CCCCC(=NCCc1c(C)[nH]c2ccc(OC)cc12)C1=C(O)CC(c2ccccc2)CC1=O (stereo unspecified) | -4.7 | u | u | 2.31µM* | 5.4% | 9.4
Cc1ccc2c(c1)[nH]c1c(N3CCN(Cc4ccccc4)CC3)ncnc12 | 5.1 | 11.2µM* | u | u | -70.1% | -98.0*
O=C(Nc1ccccc1)Nc1ccc(S(=O)(=O)N2CCCCC2)cc1 | 5.4 | u | u | u | -52.6% | -20.5
O=c1cc(C(F)(F)F)[nH]c2ccc(OC(F)(F)F)cc12 | -16.8 | u | u | 20.6µM* | -13.8% | x
COc1cccc(OC)c1OCCN1CCN(C(c2ccccc2)c2ccccc2)CC1 | -11.6 | u | -24.2% | -29.0% | -47.9% | -52.7*
COc1ccc(N2CCN(C(=O)C3CCCN(S(=O)(=O)c4ccc5c(c4)oc(=O)n5C)C3)CC2)cc1 (stereo unspecified) | 0.2 | 0.2% | 12.9% | -7.1% | 0.6% | 32.2
CC1Nc2ncnc(N3CCc4ccccc4C3)c2N(Cc2ccc(Br)cc2)C1=O (stereo unspecified) | -4.3 | u | u | u | -23.6% | u
Cc1cc(C)n(-c2nc(NCc3cccnc3)c3c4c(sc3n2)COC(C)(C)C4)n1 | -4.6 | u | u | 23.1µM* | -39.2% | u
CCN1CCN(C(=O)c2ccc(CNS(=O)(=O)c3cccc(OC)c3)cc2)CC1 | 6.1 | 16.3% | -1.2% | 8.0% | 17.0% | 16.5
SMILES | Giardia killer | TGFb SMAD3 inh | HT1080NT lethal | HT1080 IDH1KD tx | HepG2 tox | IL-1B inflam inh
C/C(=N/Nc1nc(-c2ccccc2F)nc2ccccc12)c1ccccc1O | -14.7 | 12.6µM* | u | 0.1% | -102.1% | -3.6
Cc1ccc(CC(=O)Nc2nc3c(s2)CCCC3)cc1 | -1.7 | 0.2% | u | u | -28.2% | 3.8
CCOC(=O)c1cc(NC(=O)COc2ccc([N+](=O)[O-])cc2)cc(C(=O)OCC)c1 | 34.4 | u | u | u | -11.8% | -3.9
O=C(c1nnsc1S(=O)(=O)c1ccc(Cl)cc1)N1CCOCC1 | 24.3 | u | 14.6µM* | u | 12.6µM* | -106.4*
CCC(C)Sc1ccc(-c2nc3ccc(Cl)cn3c2NCc2ccccc2)cc1 (stereo unspecified) | -3.8 | -12.4% | 23.8% | -1.4% | -77.6% | -6.7
O=C(NCCCc1nc2ccccc2n1Cc1ccccc1Cl)c1ccco1 | x | u | x | x | -30.1% | x
N#Cc1ccccc1NC(=O)C(=O)NCCc1csc(-c2ccc(C(F)(F)F)cc2)n1 | x | 16.1% | x | x | 11.4% | x
C=CCNC1=C(Cl)C(=O)N(Cc2ccccc2)C1=O | -17.5 | 2.4% | -1.5% | -8.8% | -15.8% | u
C[C@H](CO)N1C[C@H](C)[C@@H](CN(C)S(=O)(=O)c2ccc(F)cc2)Oc2c(NC(=O)Nc3ccc(C(F)(F)F)cc3)cccc2C1=O | 13.6 | u | -28.2% | -20.9% | -25.6% | -50.7*
CCOC(=O)Cn1c(=O)oc2cc(S(=O)(=O)N3CCN(c4ccc(C(C)=O)cc4)CC3)ccc21 | x | -0.3% | x | x | -6.3% | x
C/C(=N\NC(=O)c1cc(Br)ccc1O)c1ccccn1 | 9.9 | u | u | u | -27.0% | -81.3*
Cc1cccc(-c2nc(SCC(=O)NCc3ccco3)c3c(=O)n(C)c(=O)n(C)c3n2)c1 | x | 0.6% | x | x | -1.4% | x
Cc1[nH]n(-c2ccccc2)c(=O)c1/C=N/Nc1nncc(-c2ccccc2)n1 | -0.1 | u | 1.26µM* | 0.794µM* | -5.3% | 39.6
COc1ccc(C(NC(C)=O)c2ccc3cccnc3c2O)cc1OC (stereo unspecified) | x | 0.4% | x | x | 14.8% | x
CCOC(=O)C1CCN(S(=O)(=O)c2cccc(-c3cn4cc(C)ccc4n3)c2)CC1 | -19.7 | -40.5% | -0.7% | -13.7% | -26.6% | -17.2
O=[N+]([O-])c1ccc(NNC(=S)Nc2ccc(F)cc2)cc1 | 3.4 | u | u | u | -34.6% | -58.5*
CCCn1c2ccccc2c2nnc(SCC(=O)Nc3c(C)n(C)n(-c4ccccc4)c3=O)nc21 | -6.3 | 3.0% | -3.4% | -7.5% | 6.6% | -13.1
C=C(C)C1(O)OC(=O)C=C1OC (stereo unspecified) | 5.1 | -11.8% | -13.2% | -11.1% | -13.6% | -75.7*
Cc1ccc(C2CC(=O)Nc3cc4c(cc32)OCCO4)cc1Br (stereo unspecified) | x | 12.6µM* | x | x | -38.0% | x
